Of roughly 7,900 targets only a part is listed; those with a hit were picked by preference. About 0.6% of all pairs of compound and target were hits. Unmarked numbers belong to inactive results.
Columns and labels:
Experiment in all cases: log2 fold change, soluble protein after heating vs DMSO (PISA); higher = thermal stabilisation; K562 cells, 10 uM, 30 min; active = over 0.2 and 3.5 SD of the protein, either way, in both replicates (recomputed)
[1] = compound: COC1=CC=C(C=C1)CN2C=CC3=C2C=C(C=C3)C(=O)NO
Outline: (§1)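 Soluble protein was quantified by TMTpro 16plex LC-MS/MS after channel sums were equalised. It was obtained as the supernatant after 21,000xg for 90 min from pooled aliquots of K562 cells (2×10^6 cells/mL, 10 μM compound, 30 min) heated for 3 min across 48°C-58°C and extracted in PBS with 0.5% NP-40 at 4°C. Thermal stability values are relative to control samples and come from duplicates. They are given as log2 fold changes.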

filanesib = compound: CON(C)C(=O)N1N=C(c2cc(F)ccc2F)S[C@@]1(CCCN)c1ccccc1 [filanesib]
Outline: as §1

zotarolimus = compound: CO[C@H]1C[C@@H]2CC[C@@H](C)[C@@](O)(O2)C(=O)C(=O)N2CCCC[C@H]2C(=O)O[C@H]([C@H](C)C[C@@H]2CC[C@H](n3cnnn3)[C@H](OC)C2)CC(=O)[C@H](C)/C=C(\C)[C@@H](O)[C@@H](OC)C(=O)[C@H](C)C[C@H](C)/C=C/C=C/C=C/1C [zotarolimus]
Outline: as §1

idasanutlin = compound: COc1cc(C(=O)O)ccc1NC(=O)[C@@H]1N[C@@H](CC(C)(C)C)[C@](C#N)(c2ccc(Cl)cc2F)[C@H]1c1cccc(Cl)c1F [idasanutlin]
Outline: as §1

alisertib = compound: COc1cc(Nc2ncc3c(n2)-c2ccc(Cl)cc2C(c2c(F)cccc2OC)=NC3)ccc1C(=O)O [alisertib]
Outline: as §1

[2] = compound: COc1cc2nc(-c3cc(F)ccc3O)nc(N[C@@H]3CNC[C@H]3C(C)(C)O)c2cc1OC
Outline: as §1

[3] = compound: COc1cccc2cc(-c3nc([C@H]4CC[C@H](C(=O)O)CC4)n4ncnc(N)c34)[nH]c12
Outline: as §1

lapatinib = compound: CS(=O)(=O)CCNCc1ccc(-c2ccc3ncnc(Nc4ccc(OCc5cccc(F)c5)c(Cl)c4)c3c2)o1 [lapatinib]
Outline: as §1

[4] = compound: CS(=O)(=O)c1ccc(-c2cnc(N)c(C(=O)Nc3ccccc3)n2)cc1
Outline: as §1

crizotinib = compound: C[C@@H](Oc1cc(-c2cnn(C3CCNCC3)c2)cnc1N)c1c(Cl)ccc(F)c1Cl [crizotinib]
Outline: as §1

[5] = compound: C[C@@H]1COCCN1C2=NC(=NC(=C2)C3(CC3)S(=O)(=O)C)C4=C5C=CNC5=CC=C4
Outline: as §1

[6] = compound: C[C@H](C1=CC=C(C=C1)C(=O)NC2=C3C=CNC3=NC=C2)N
Outline: as §1

duvelisib = compound: C[C@H](Nc1ncnc2nc[nH]c12)c1cc2cccc(Cl)c2c(=O)n1-c1ccccc1 [duvelisib]
Outline: as §1

tozasertib = compound: Cc1cc(Nc2cc(N3CCN(C)CC3)nc(Sc3ccc(NC(=O)C4CC4)cc3)n2)n[nH]1 [tozasertib]
Outline: as §1

[7] = compound: Cc1cc(SCc2sc(-c3ccc(C(F)(F)F)cc3)nc2C)ccc1OCC(=O)O
Outline: as §1

doramapimod = compound: Cc1ccc(-n2nc(C(C)(C)C)cc2NC(=O)Nc2ccc(OCCN3CCOCC3)c3ccccc23)cc1 [doramapimod]
Outline: as §1

gefitinib = compound: COc1cc2ncnc(Nc3ccc(F)c(Cl)c3)c2cc1OCCCN1CCOCC1 [gefitinib]
Outline: as §1

pictilisib = compound: CS(=O)(=O)N1CCN(Cc2cc3nc(-c4cccc5[nH]ncc45)nc(N4CCOCC4)c3s2)CC1 [pictilisib]
Outline: as §1

gandotinib = compound: Cc1cc(Nc2cc(CN3CCOCC3)c3nc(C)c(Cc4ccc(Cl)cc4F)n3n2)n[nH]1 [gandotinib]
Outline: as §1

ispinesib = compound: Cc1ccc(C(=O)N(CCCN)[C@@H](c2nc3cc(Cl)ccc3c(=O)n2Cc2ccccc2)C(C)C)cc1 [ispinesib]
Outline: as §1

Chain of UniProt Q9H2X9 (Q9H2X9 whole entry, looked up): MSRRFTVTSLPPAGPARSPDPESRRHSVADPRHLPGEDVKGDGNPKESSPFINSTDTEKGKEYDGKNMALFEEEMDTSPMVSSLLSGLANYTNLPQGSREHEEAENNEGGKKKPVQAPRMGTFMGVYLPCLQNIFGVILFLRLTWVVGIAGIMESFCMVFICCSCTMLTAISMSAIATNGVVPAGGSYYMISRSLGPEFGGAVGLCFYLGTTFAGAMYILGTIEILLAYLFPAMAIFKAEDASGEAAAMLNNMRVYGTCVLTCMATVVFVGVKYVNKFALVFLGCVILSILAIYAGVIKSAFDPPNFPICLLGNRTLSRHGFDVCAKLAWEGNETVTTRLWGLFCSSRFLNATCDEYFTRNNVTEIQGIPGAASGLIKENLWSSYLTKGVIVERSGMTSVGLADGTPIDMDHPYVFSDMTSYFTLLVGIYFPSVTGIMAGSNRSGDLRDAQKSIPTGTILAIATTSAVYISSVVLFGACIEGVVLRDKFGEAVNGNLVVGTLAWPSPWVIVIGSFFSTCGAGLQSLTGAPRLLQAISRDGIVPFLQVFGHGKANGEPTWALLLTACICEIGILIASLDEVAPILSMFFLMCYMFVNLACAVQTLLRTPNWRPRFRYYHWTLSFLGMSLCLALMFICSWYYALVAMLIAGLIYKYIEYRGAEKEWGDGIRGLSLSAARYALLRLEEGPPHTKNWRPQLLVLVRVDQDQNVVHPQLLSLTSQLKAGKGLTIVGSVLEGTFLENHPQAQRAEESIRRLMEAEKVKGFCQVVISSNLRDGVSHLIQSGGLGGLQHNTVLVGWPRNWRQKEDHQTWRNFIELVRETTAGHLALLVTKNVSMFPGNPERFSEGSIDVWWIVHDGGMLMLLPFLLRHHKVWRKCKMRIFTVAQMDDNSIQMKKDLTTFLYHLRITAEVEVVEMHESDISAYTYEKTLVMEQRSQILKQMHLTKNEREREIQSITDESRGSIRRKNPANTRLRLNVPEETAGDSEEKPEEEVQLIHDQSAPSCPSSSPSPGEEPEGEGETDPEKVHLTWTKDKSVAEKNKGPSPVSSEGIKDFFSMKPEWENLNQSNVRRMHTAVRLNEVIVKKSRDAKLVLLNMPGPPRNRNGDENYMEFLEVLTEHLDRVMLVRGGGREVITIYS
Chain of UniProt P60602 (P60602 whole entry, looked up): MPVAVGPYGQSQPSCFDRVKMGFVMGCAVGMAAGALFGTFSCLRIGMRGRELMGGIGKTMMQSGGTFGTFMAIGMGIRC
Chain of UniProt Q5RL73 (Q5RL73 whole entry, looked up): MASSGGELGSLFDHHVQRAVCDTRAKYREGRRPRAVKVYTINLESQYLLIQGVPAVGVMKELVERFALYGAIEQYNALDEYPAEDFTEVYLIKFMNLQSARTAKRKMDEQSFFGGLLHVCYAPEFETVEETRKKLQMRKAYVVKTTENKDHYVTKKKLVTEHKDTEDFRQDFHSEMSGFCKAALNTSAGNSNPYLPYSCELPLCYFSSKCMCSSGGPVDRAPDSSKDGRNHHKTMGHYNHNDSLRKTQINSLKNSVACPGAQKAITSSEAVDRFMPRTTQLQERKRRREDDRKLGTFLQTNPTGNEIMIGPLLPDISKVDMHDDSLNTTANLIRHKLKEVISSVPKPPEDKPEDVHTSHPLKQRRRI
Chain of UniProt O15127 (O15127 whole entry, looked up): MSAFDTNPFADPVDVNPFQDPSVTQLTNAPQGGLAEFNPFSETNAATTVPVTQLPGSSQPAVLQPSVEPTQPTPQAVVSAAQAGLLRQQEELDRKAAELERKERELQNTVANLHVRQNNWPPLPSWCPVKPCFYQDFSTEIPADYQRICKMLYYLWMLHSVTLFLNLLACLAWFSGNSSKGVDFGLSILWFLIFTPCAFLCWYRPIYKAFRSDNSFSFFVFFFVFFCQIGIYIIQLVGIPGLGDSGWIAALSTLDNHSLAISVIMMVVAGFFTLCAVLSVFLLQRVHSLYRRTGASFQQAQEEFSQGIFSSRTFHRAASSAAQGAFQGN
Chain of UniProt Q02383 (Q02383 whole entry, looked up): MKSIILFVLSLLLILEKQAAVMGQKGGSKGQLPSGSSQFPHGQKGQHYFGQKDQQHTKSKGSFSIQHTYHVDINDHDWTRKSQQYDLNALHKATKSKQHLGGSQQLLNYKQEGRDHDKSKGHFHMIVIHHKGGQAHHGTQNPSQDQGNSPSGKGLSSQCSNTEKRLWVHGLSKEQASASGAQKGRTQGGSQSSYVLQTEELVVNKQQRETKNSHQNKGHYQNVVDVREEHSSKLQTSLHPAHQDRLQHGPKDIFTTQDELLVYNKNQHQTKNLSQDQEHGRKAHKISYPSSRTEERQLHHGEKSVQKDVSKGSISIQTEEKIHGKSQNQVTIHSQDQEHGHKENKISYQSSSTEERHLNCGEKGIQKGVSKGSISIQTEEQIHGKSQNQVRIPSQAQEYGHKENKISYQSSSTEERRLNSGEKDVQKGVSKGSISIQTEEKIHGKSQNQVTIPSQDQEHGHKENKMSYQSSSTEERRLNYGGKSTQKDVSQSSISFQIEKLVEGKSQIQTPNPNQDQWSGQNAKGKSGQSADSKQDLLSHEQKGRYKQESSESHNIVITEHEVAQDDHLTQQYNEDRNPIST
Chain of UniProt Q7L099 (Q7L099 whole entry, looked up): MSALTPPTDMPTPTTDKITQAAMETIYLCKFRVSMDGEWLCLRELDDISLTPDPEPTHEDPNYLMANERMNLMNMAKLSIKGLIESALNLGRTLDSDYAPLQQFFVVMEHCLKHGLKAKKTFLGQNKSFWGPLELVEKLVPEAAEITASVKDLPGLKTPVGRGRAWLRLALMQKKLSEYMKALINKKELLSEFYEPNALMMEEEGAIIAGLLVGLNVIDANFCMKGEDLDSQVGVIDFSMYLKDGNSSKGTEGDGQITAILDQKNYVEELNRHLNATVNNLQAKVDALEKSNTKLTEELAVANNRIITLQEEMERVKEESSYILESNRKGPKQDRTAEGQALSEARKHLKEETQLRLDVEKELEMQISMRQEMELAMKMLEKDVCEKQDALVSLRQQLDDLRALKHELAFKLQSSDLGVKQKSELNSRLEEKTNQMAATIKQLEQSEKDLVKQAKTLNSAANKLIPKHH
Chain of UniProt O00560 (O00560 whole entry, looked up): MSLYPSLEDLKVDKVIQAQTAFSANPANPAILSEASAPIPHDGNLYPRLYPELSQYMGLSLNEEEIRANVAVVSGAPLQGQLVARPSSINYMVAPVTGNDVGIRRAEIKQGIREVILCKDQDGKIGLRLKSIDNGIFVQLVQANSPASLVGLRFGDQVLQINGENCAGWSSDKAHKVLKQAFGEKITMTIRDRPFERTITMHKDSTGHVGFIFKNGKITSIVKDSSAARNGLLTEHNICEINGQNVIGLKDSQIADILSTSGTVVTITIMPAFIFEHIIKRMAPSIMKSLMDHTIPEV
Chain of UniProt Q8IZE3 (Q8IZE3 whole entry, looked up): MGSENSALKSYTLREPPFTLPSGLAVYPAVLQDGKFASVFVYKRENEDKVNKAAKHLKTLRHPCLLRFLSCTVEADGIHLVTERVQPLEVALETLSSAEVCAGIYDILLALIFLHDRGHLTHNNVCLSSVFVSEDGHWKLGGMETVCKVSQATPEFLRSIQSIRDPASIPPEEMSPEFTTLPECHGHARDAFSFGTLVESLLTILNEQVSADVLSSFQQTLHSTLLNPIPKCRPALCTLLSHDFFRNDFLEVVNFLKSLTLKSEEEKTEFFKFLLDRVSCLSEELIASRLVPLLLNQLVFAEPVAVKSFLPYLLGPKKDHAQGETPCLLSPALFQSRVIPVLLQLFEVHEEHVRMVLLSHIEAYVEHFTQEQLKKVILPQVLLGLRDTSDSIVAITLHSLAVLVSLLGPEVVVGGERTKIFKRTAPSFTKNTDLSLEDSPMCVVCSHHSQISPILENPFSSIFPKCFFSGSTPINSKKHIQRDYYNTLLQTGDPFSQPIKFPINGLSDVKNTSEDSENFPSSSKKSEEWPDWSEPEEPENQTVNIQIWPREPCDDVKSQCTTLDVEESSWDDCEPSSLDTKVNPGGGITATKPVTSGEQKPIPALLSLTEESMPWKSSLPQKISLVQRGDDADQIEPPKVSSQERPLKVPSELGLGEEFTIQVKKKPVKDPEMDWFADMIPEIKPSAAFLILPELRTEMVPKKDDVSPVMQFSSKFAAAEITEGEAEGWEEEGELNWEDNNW
Chain of UniProt P60903 (P60903 whole entry, looked up): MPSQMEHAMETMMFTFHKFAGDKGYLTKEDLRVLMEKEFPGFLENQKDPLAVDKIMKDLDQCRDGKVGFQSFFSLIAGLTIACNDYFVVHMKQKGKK
Chain of UniProt O95716 (O95716 whole entry, looked up): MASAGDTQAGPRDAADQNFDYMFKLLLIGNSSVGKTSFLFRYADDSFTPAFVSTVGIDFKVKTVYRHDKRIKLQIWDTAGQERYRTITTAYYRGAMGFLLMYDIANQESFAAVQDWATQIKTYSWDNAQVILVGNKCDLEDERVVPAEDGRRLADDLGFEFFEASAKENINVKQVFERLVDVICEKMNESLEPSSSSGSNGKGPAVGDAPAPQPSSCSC
Chain of UniProt Q96EU6 (Q96EU6 whole entry, looked up): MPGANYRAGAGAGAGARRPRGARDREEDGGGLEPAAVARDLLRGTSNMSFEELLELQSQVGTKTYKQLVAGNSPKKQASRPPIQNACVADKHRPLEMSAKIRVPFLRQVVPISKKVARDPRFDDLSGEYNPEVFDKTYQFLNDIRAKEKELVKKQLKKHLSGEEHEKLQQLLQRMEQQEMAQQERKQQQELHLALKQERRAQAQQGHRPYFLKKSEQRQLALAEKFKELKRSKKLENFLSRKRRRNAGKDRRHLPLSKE
Chain of UniProt Q9H4P4 (Q9H4P4 whole entry, looked up): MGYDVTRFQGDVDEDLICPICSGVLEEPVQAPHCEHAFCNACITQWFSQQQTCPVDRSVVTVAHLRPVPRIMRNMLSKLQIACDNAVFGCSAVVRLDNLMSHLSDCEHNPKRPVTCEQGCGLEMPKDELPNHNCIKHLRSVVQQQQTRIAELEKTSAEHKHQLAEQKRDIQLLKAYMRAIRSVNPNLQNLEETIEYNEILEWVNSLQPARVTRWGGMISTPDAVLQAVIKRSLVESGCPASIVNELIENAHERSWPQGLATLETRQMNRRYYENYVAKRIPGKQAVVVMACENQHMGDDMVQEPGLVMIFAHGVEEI

Target	log2 fold change [1]	log2 fold change (filanesib)	log2 fold change (zotarolimus)	log2 fold change (idasanutlin)	log2 fold change (alisertib)	log2 fold change [2]	log2 fold change [3]	log2 fold change (lapatinib)	log2 fold change [4]	log2 fold change (crizotinib)	log2 fold change [5]	log2 fold change [6]	log2 fold change (duvelisib)	log2 fold change (tozasertib)	log2 fold change [7]	log2 fold change (doramapimod)	log2 fold change (gefitinib)	log2 fold change (pictilisib)	log2 fold change (gandotinib)	log2 fold change (ispinesib)
SLC12A5 (UniProt Q9H2X9)	0.323	-0.071	-0.076	0.017	0.299	-0.097	0.124	0.085	0.089	0.001	0.028	0.027	-0.07	-0.039	0.083	0.234	–	–	–	–
RUFY3 isoform 3 (UniProt Q7L099)	-0.06	0.053	0.003	-0.108	0.155	0.045	-0.122	-0.01	0.017	0.007	–	-0.085	-0.073	0.002	0.617 (active)	-0.057	0.08	0.018	-0.012	-0.048
SERINC1 (UniProt Q9NRX5)	0.073	-0.146	–	0.233	0.073	-0.208	-0.167	-0.227	0.075	-0.197	0.037	–	0.03	0.125	-0.016	0.068	-0.266	–	–	-0.048
RBM48 isoform 2 (UniProt Q5RL73)	-0.046	-0.049	-0.076	0.04	–	-0.046	–	0.011	0.081	0.25	-0.069	-0.06	–	-0.245	–	0.041	-0.024	-0.083	0.152	0.072
SDCBP isoform 2 (UniProt O00560)	–	-0.08	–	–	-0.236	0.045	0.034	-0.04	0.093	–	-0.108	–	0.019	0.045	0.069	–	-0.054	0.228	0.058	-0.185
RAB3D (UniProt O95716)	–	–	-0.08	0.026	0.007	0.002	-0.07	0.002	–	–	–	-0.031	-0.106	0.021	-0.115	–	0.243	-0.153	0.083	0.2
SDC3 (UniProt O75056)	–	0.081	-0.045	0.166	–	–	–	–	-0.047	–	0.057	0.151	0.11	-0.131	-0.19	–	0.115	-0.674	-0.193	–
RRP36 (UniProt Q96EU6)	–	0.372	-0.054	0.203	-0.217	0.01	-0.268	0.088	-0.115	–	-0.645	0.271	-0.16	0.031	0.022	–	-0.042	-0.181	0.182	0.043
S100A10 (UniProt P60903)	–	-0.143	-0.045	0.165	–	0.093	–	0.01	-0.004	–	–	0.063	–	0.057	–	–	0.305	-0.056	0.131	–
SCYL3 isoform 2 (UniProt Q8IZE3)	0.017	–	0.008	-0.117	0.063	0.039	0.032	-0.084	–	-0.118	-0.106	-0.044	0.129	-0.113	-0.024	-0.01	0.063	0.018	-0.069	-0.041
SCAMP2 (UniProt O15127)	–	0.036	0.171	-0.1	-0.087	-0.035	0.042	0.009	0.019	–	-0.213	-0.544 (active)	0.009	0.044	-0.065	–	0.036	0.199	0.034	-0.073
SCLT1 (UniProt Q96NL6)	0.433 (active)	-0.063	0.079	–	-0.205	–	0.046	–	0.148	0.003	–	-0.081	0.038	-0.144	-0.028	0.055	-0.022	0.185	0.149	–
ROMO1 (UniProt P60602)	–	-0.024	-0.069	0.044	0.005	-0.024	0.033	-0.079	0.023	–	0.121	0.064	0.117	-0.003	-0.059	–	0.034	0.035	-0.033	-0.061
RNF41 (UniProt Q9H4P4)	–	–	–	-0.031	–	–	–	–	–	–	–	–	–	–	–	–	–	–	–	–
SEMG2 (UniProt Q02383)	–	-0.002	-0.021	-0.135	0.005	–	0.063	–	-0.058	–	0.096	-0.021	–	-0.043	–	–	-0.008	-0.021	-0.032	–
SAFB2 (UniProt K7EQU4)	0.115	–	–	–	–	–	–	–	–	-0.244	0.275	–	–	–	–	-0.04	-0.126	–	–	–
